# Assay outcomes from PubChem BioAssay.
# JMJD2A Tudor inh: qHTS Assay for Inhibitors of JMJD2A-Tudor Domain; Lysine-specific demethylase 4A (Homo sapiens), O75164; AlphaScreen JMJD2A-Tudor / H3K4me3 peptide binding; Potency, µM (titrated, usually from 114 µM), inactives show top-dose activity change, negative = inhibition, usual class: inhibitors; 390,000 compounds, 4.4% hits; AID 504339, 2011; further: on the % scale 0 is the no-effect control and ±100 the full control effect; nearly all actives have a fitted effect of over 50% in size
# Target sequence (O75164 whole entry, looked up, the tested form may be a part): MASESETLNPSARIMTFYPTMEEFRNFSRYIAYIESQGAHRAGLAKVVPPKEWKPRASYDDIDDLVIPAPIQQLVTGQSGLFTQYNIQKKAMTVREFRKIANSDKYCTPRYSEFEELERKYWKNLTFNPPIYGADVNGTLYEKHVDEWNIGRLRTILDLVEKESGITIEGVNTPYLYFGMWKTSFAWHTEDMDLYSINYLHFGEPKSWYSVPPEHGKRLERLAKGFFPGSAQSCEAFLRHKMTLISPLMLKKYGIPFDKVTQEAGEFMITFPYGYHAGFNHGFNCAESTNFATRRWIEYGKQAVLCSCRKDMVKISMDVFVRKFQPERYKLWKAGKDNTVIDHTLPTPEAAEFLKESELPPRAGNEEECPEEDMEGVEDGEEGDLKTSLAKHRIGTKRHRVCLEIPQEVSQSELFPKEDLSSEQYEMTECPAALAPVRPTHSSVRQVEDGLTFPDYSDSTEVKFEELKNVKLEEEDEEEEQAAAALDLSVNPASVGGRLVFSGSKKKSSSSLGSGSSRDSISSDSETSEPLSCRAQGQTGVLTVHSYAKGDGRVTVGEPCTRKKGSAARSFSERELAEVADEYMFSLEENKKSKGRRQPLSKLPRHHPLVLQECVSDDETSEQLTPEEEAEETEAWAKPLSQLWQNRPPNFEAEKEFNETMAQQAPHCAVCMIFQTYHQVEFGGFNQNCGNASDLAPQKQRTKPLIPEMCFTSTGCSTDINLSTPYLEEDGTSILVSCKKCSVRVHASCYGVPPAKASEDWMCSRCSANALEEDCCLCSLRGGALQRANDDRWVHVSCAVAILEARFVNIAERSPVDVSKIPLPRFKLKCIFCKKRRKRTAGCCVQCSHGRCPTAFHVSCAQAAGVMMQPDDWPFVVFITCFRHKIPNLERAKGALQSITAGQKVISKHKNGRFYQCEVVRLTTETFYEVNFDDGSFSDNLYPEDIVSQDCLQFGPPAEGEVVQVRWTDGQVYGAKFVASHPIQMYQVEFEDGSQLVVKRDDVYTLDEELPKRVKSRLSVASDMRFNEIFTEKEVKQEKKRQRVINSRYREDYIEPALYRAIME
# G9a block: qHTS Assay for Inhibitors of Histone Lysine Methyltransferase G9a | Histone-lysine N-methyltransferase EHMT2 (Homo sapiens), Q96KQ7 | G9a H3K9 monomethylation, AlphaScreen, 2 h | Potency, µM (series often up to 102 µM), for the others: at the top dose activity, negative = inhibition, hits mostly inhibitors | 350,000 compounds, 8.8% hits; further: on the % scale 0 is the no-effect control and ±100 the full control effect; nearly all actives have a fitted effect of over 75% in size
#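 Enzyme 20 nM + cpd, 15 min RT; add b-H3K9 pep 500 nM / SAM 20 uM; 2 h RT; anti-H3K9me1 Ab 0.5 ug/mL + SA donor / anti-rabbit acceptor beads 20 ug/mL each, 10 min; AlphaScreen read.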
# BAZ2B block: qHTS Assay for Inhibitors of BAZ2B. Bromodomain adjacent to zinc finger domain protein 2B (Homo sapiens), Q9UIF8. 360,000 compounds, 4.4% hits. AlphaScreen BAZ2B-H3K14Ac peptide displacement. Potency, µM (doses to about 114 µM), for the others: top-dose activity change, negative = inhibition, most hits filed as inhibitors; further: on the % scale 0 is the no-effect control and ±100 the full control effect; nearly all actives have a fitted effect of over 60% in size
#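 Complex of BAZ2B and biotin-H3K14Ac (50 nM apiece) forms over 30 min at RT, then faces library compounds up to 110 uM for another 30 min; AlphaScreen beads added, 20 min dark incubation, luminescence read.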
# Sfp inh: qHTS Assay for Inhibitors of Bacillus subtilis Sfp phosphopantetheinyl transferase (PPTase); 4'-phosphopantetheinyl transferase ffp (Bacillus subtilis), Q9F4F7; Biochemical Sfp PPTase activity, qHTS; Potency, µM, for the others: largest response in the series, negative = inhibition, most hits filed as inhibitors; 310,000 compounds, 3.5% hits; AID 1490, 2009;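 further: the enzyme is Sfp with the accession as filed and its product quenches rhodamine fluorescence; 0% = enzyme reaction without inhibitor and -100% = no enzyme wells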
#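 Step 1, compound plus 15 nM Sfp-PPTase, 15 min, room temperature. Step 2, add rhodamine-CoA (5 uM) and BHQ-2-YbbR (12.5 uM). Step 3, read 525/598 nm fluorescence at 0 and 30 min.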
# TDP1 block: qHTS Assay for Inhibitors of Tyrosyl-DNA Phosphodiesterase (TDP1); Potency, µM (titrated, usually from 130 µM), without a hit: at the top dose activity change, negative = inhibition, usual class: inhibitors; recombinant TDP1, AlphaScreen DNA substrate cleavage; 350,000 compounds, 0.28% hits; AID 485290, 2010; Tyrosyl-DNA phosphodiesterase 1 (Homo sapiens), Q9NUW8; further: on the % scale 0 is the no-effect control and ±100 the full control effect; nearly all actives have a fitted effect of over 40% in size
#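 Enzyme-compound mixtures sat 15 min at room temperature, followed by a 5 min reaction with 15 nM final substrate and 10 min with AlphaScreen beads. Recombinant human Tdp1 was used at 1 nM final.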
# HP1b binding inh: HTS for Inhibitors of HP1-beta Chromodomain Interactions with Methylated Histone Tails; AID 540317, 2011; AlphaScreen HP1-beta / biotin-H3K9me3 peptide binding; Chromobox protein homolog 1 (Homo sapiens), P83916; 390,000 compounds, 0.56% hits; Potency, µM (highest dose often 114 µM), for inactives: top-dose activity change, negative = inhibition, actives largely listed as inhibitors; further: nearly all actives have a fitted effect of over 70% in size
#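 Compound inhibition of the preformed complex between 50 nM HP1-beta and 50 nM biotinylated H3K9me3 peptide was read by AlphaScreen. Buffer was PBS pH 7.4 with 0.01% Tween-20. Incubations ran 30 min at room temperature, with 10 ug/mL donor/acceptor beads.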
# * hit, by the source's call; ? = inconclusive; · = not tested or not shown; ! = a repeat was not active; [ ] = dose if it differs, or a comment. An excerpt weighted towards active compounds, which were near 12% of everything screened. The call rests on the fitted dose curve; in most records, active means well fitted curve in the direction sought with a large enough effect; inconclusive means small, poorly fitted or top-dose-only effect, or another doubt; inactive means no such curve, though single readings can be large; an effect the other way counts as inactive or inconclusive. Potency means the concentration at half of the fitted maximal effect.
SMILES,JMJD2A Tudor inh,G9a block,BAZ2B block,Sfp inh,TDP1 block,HP1b binding inh
CN(C)C(=O)c1ccc(-c2cncnc2NCCN2CCOCC2)cc1,·,·,·,?,-11%,·
CN1CC(=O)N(CC(=O)Nc2cc(Cl)cc(Cl)c2)C1=O,-17%,-28%,-8%,11%,-2%,34%
O=C(N/N=C/c1c[nH]c2ccccc12)c1ccncc1,-6%,-7%[59 µM],6%,-24%,3%,41%
Cc1ccc(S(=O)(=O)c2cnc(SCC(=O)Nc3ccccc3C(F)(F)F)[nH]c2=O)cc1C,-12%,6%[59 µM],1%,·,1%,46%
COc1cccc(C(=O)OCC(=O)Nc2sc3c(c2C(N)=O)CCC3)c1O,?,?,50µM*,·,?,-2%
C#CCOCCOCCOCCNc1nc(N2CCN(C(=O)[C@H](C)n3cc(CCCN=C(N)N)nn3)CC2)nc(N2CCN(C(=O)[C@H](C)n3cc(CCCN=C(N)N)nn3)CC2)n1,-21%,79µM*,-6%,8%,-1%,48%
Cc1ccc(Cl)c(OCCN2CCCC(C)C2)c1 (stereo unspecified),18µM*,13µM*,?,-15%,·,?
CCCCn1c(Cc2ccccc2)n[nH]c1=S,4µM*,13µM*,-3%,?,0%,?
COc1ccc(Oc2ncc3nc(C)c(=O)n(Cc4ccc(F)cc4)c3n2)cc1,·,3%[12.7 µM],·,-17%,·,·
O=C(NC(=S)Nc1cccc2cnccc12)c1ccccc1,-9%,40µM*,0%,45µM*,-1%,39%
O=C(Nc1ccc([N+](=O)[O-])cc1)c1ccccc1,-9%,19%[59 µM],-2%,11%,·,17%
CCS(=O)(=O)N1CCc2cc(C(=O)NCc3ccc(Cl)cc3)ccc21,-28%,-46%[59 µM],-19%,·,9%,39%
O=C(Nc1cccc(S(=O)(=O)N2CCOCC2)c1)c1cccc(S(=O)(=O)N2CCCCC2)c1,-18%,?,3%,·,-6%,16%
Cc1ccc(-c2cc(-c3n[nH]c(=S)n3C)c3ccccc3n2)cc1,?,2µM*,?,?,8%,-30%
Cc1cc(Cl)ccc1NC(=O)c1cc(S(=O)(=O)N2CCOCC2)cn1C,-16%,10%[59 µM],3%,·,-3%,21%
COc1ccc(CNC(=O)C2CCN(C(=O)c3ccc(-n4ccc5ccccc54)s3)CC2)cc1,-15%,-3%[59 µM],-2%,·,-3%,6%
Fc1ccc(CN2CCSCC2)cc1F,4µM*,32µM*,?,-17%,·,?
Cc1ccccc1NC(=O)CSc1nc(-c2cccs2)nc2cc(=O)[nH]n12,?,17%[12.7 µM],50µM*,·,?,6%
Cc1ccccc1CN1C[C@@H]2C[C@@H](c3cnc(N4CCOCC4)s3)N3CCC[C@@]23C1=O,-20%,35µM*,-29%,50µM*,1%,13%
COc1cccc2oc3cc(C#Cc4ccccn4)ccc3c(=O)c12,22µM*,·,40µM*,40µM*,·,68%
C=C1C(=O)O[C@@H]2[C@H]3O[C@]3(C)CC/C=C(\C)CC[C@@H]12,-4%,7.9µM*,·,-25%,7%,55%
COc1ccccc1C(=O)NC(=O)COC(=O)CNC(=O)c1ccc(Cl)cc1Cl,3%,50µM*,6%,·,-2%,41%
c1ccc(COc2cccc(CN3CCCCC3)c2)cc1,25µM*,35µM*,?,-7%,·,?
N#Cc1sc(=O)[nH]c1Cl,89µM*!,·,·,50µM*,4%,17%
Cn1c(CCNC(=O)c2cccs2)n[nH]c1=S,18µM*,22µM*,3%,-25%,3%,2%
SMILES,JMJD2A Tudor inh,G9a block,BAZ2B block,Sfp inh,TDP1 block,HP1b binding inh
Cc1cccc(N2N=C(C(=O)Nc3nc(C)cs3)CCC2=O)c1,-15%,?,?,-11%,-1%,21%
CCCCCCCCc1nc(SCC(C)=O)n[nH]1,-6%,0%,3%,4%,·,20%
COc1ccc(NC(=O)CSc2nnc(Cc3cccn3C)n2CCc2ccccc2)c(OC)c1,?,32%[0.501 µM],50µM*,-7%,11%,-28%
CN(C)CCN(C(=O)c1ccc(S(=O)(=O)N(C)CC2CCCO2)cc1)c1nc2cc3c(cc2s1)OCO3 (stereo unspecified),?,?,-38%,-3%,7%,-12%
COc1cc(NC(=S)NCc2ccc(S(N)(=O)=O)cc2)c(OC)cc1Cl,-23%,35µM*,?,-23%,1%,?
N#Cc1ccccc1NC(=O)CN1C(=O)NC(Cc2c[nH]c3ccccc23)C1=O (stereo unspecified),-10%,10µM*,-3%,·,0%,25%
CO[C@@H]1C[C@H](O[C@H]2[C@@H](C)[C@H](O[C@@H]3O[C@@H](C)C[C@@H](N(C)C)[C@@H]3OC(C)=O)[C@H](C)C[C@]3(CO3)C(=O)[C@H](C)[C@H](OC(C)=O)[C@H](C)[C@H](C)OC(=O)[C@@H]2C)O[C@H](C)[C@@H]1OC(C)=O,·,27%[21.5 µM],·,12%,4%[21 µM],·
CCc1cccc(NC(=O)CCc2nc3sc4c(c3c(=O)[nH]2)CCCC4)c1,?,-32%,71µM*,·,·,6%
Cc1cc2c(s1)c1cnn(Cc3cc(F)c(F)c(F)c3)c(=O)c1n2C,-19%,·,·,·,·,·
CC(C)N1CCc2c(sc(NC(=O)c3ccc(S(=O)(=O)N4CCOCC4)cc3)c2C#N)C1,-16%,32µM*,-4%,-17%,-4%,15%
O=C(NNc1ccc([N+](=O)[O-])cc1)c1ccccc1F,-26%,35µM*,-38%,-8%,3%,13%
Nc1nonc1-n1nnc(C(=O)N/N=C/c2ccc(Cl)cc2Cl)c1CN1CCCCC1,-6%,35µM*,-5%,22%,-6%,53%
CCSc1nc2sc3c(c2c(=O)[nH]1)CCCC3,5%,1%[59 µM],-2%,9%,3%,20%
CCc1nn(CC(=O)NC2CCN(Cc3ccccc3)CC2)c(=O)c2cc3cc(F)ccc3n12,-10%,45µM*,-10%[57.1 µM],4%,-4%,30%
O=C1Oc2ccccc2C(=O)C1C(CC(O)c1ccc(-c2ccc(Br)cc2)cc1)c1ccccc1 (stereo unspecified),·,?,·,18%,·,·
O=c1[nH]c2cc3c(cc2cc1CN(CCc1ccccc1)Cc1nnnn1CC1CCCO1)OCO3 (stereo unspecified),-7%,?,-22%,56µM*,-1%,26%
O=C(/C=C/Nc1ccc(F)cc1)c1cccs1,0%,·,·,·,·,34%
Cc1nn(-c2ccc(N3CCCC3)nn2)c(C)c1CCC(=O)NCc1ccc(OC(C)C)cc1,-12%,5%[59 µM],-33%,·,2%,39%
